Source: PubChem BioAssay (NCATS)
“And” between values parts separate entries of the source, which are not always exact repeats. Equal entries are not always repeated. Records with an inconclusive call do not appear. More than one record can exist for a structure, and the calls need not agree. The source made the active and inactive calls. Calls come from the whole dose curve; as a rule, active = well fitted inhibition curve with a large enough effect; inconclusive = small, poorly fitted or top-dose-only effect; inactive = flat fitted curve, though single readings scatter. Peptide text beside a SMILES is read from it.

What was measured:
W2 = assay: qHTS profiling for inhibitors of Plasmodium falciparum proliferation (AID 504749); note: potency is the fitted concentration of half-maximal effect; settings: P. falciparum in erythrocytes, SYBR Green DNA, 72 h; series mostly up to 28.7 µM
Summary of the method: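 SYBR Green fluorescence of parasite DNA, read after lysis and overnight dark incubation, measured growth over 72 h in erythrocyte culture at 0.3% parasitemia and 2.5% hematocrit. Data normalised to DMSO and 0.29 uM artemisinin, with plate-drift correction.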

CRL-7250 = normal cell line; assay: Cytotoxic Profiling of Annotated Libraries Using Quantitative High-Throughput Screening (AID 1296008); settings: Five cell lines viability, CellTiter-Glo ATP luminescence, 48-72 h; max response: hits give low values; note: potency is the fitted concentration of half-maximal effect; for max response: % is set by controls: 0 for no effect and ±100 for the full control effect
Summary of the method: (§1)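 Cytotoxicity was measured as CellTiter-Glo ATP luminescence, read after 10 min at room temperature. Compound treatment of the cells lasted 48 or 72 hr at 37 degrees Celsius in a qHTS format.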

HEK293 = assay: as above; settings: Five cell lines viability, CellTiter-Glo ATP luminescence, 48-72 h; max response: hits give low values
Summary of the method: as §1

HaCat [1] = assay: as above; settings: Five cell lines viability, CellTiter-Glo ATP luminescence, 48-72 h; max response: hits give low values
Summary of the method: as §1

KB-3-1 = assay: as above; settings: Five cell lines viability, CellTiter-Glo ATP luminescence, 48-72 h; max response: hits give low values
Summary of the method: as §1

NIH3T3 = assay: as above; settings: Five cell lines viability, CellTiter-Glo ATP luminescence, 48-72 h; max response: hits give low values
Summary of the method: as §1

MCC-13 = assay: qHTS assay to identify novel small-molecules to repurpose for Merkel cell carcinoma treatment (AID 1296009); settings: MCC and control cell lines, CellTiter-Glo viability, 72 h; series mostly up to 46 µM
Summary of the method: (§2)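 Cell viability, measured as CellTiter-Glo luminescence, was normalized between DMSO and no-cell wells. The cells had been exposed to 8- or 11-point compound dilutions for 72 hr at 37 degree celsius.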

MCC-26 = assay: as above; settings: MCC and control cell lines, CellTiter-Glo viability, 72 h; series mostly up to 46 µM
Summary of the method: as §2

HACAT [2] = assay: as above; settings: MCC and control cell lines, CellTiter-Glo viability, 72 h; at 44.8 µM (top of the series) unless noted
Summary of the method: as §2

HEK293T = assay: as above; settings: MCC and control cell lines, CellTiter-Glo viability, 72 h; at 44.8 µM (top of the series) unless noted
Summary of the method: as §2
Note: nearly all actives have a fitted effect of over 60% in size.

CCC[C@@H]1C[C@@H](C(=O)N[C@@H]([C@H]2O[C@H](SC)[C@H](O)[C@@H](O)[C@H]2O)[C@@H](C)O)N(C)C1
active: Potency (W2) 0.338 µM
inactive: max response (CRL-7250) -16.2% | outcome (CRL-7250) | max response (HEK293) -5.82% and -16.1% | max response (HaCat [1]) -11.9% and -14% | max response (KB-3-1) -5.54% | max response (NIH3T3) -4.88% and -7.89% | Potency (MCC-13) | Potency (MCC-26)

COc1cc(C(C)=O)ccc1OCCCN1CCC(c2noc3cc(F)ccc23)CC1
inactive: max response (CRL-7250) -1.04% | outcome (CRL-7250) | max response (HEK293) -12.6% | outcome (HaCat [1]) | outcome (KB-3-1) | max response (NIH3T3) -2.71% | outcome (NIH3T3) | outcome (HACAT [2]) | Potency (MCC-13) | Potency (MCC-26)

COC1=C(OC)C(=O)C(CCCCCCCCCCO)=C(C)C1=O
active: Potency (HEK293) 23.7 µM
inactive: max response (CRL-7250) -2.47% | outcome (CRL-7250) | max response (HaCat [1]) -8.33% | outcome (HaCat [1]) | max response (KB-3-1) -4.5% and -1.13% | max response (NIH3T3) 4.9% | outcome (NIH3T3) | outcome (HACAT [2]) | Potency (MCC-13) | Potency (MCC-26)

Cc1cccc(CN2CCN(C(c3ccccc3)c3ccc(Cl)cc3)CC2)c1 (configuration not stated)
inactive: max response (CRL-7250) -2.17% | outcome (CRL-7250) | outcome (HaCat [1]) | max response (NIH3T3) 3.98% and 1.14% | outcome (HACAT [2]) | Potency (MCC-13)

Cc1ccc(C)c(OCCCC(C)(C)C(=O)O)c1
inactive: Potency (W2) | max response (CRL-7250) -2.44% | outcome (CRL-7250) | max response (HEK293) 4.9% and 0.17% | max response (HaCat [1]) 3.97% | outcome (HaCat [1]) | max response (NIH3T3) -1.31% and 0.244% | outcome (HACAT [2]) | Potency (MCC-13) | Potency (MCC-26)

CCCS(=O)c1ccc2nc(NC(=O)OC)[nH]c2c1 (configuration not stated)
inactive: max response (CRL-7250) -27.5% | max response (NIH3T3) -29.9% | Potency (MCC-13) | Potency (MCC-26)
active: Potency (CRL-7250) 21.1 µM | Potency (HEK293) 23.7 µM | Potency (KB-3-1) 20.6 µM

Cc1nc(-c2ccc(OCC(C)C)c(C#N)c2)sc1C(=O)O
inactive: max response (CRL-7250) 2.28% | outcome (CRL-7250) | max response (HEK293) -1.16% and -8.21% | max response (HaCat [1]) 0.712% | outcome (HaCat [1]) | max response (KB-3-1) 3.2% | max response (NIH3T3) 4.8% | outcome (NIH3T3) | outcome (HACAT [2]) | Potency (MCC-13) | Potency (MCC-26)

COC(=O)[C@H](Cc1ccccc1)NC(=O)[C@@H](N)CC(=O)O (H-Asp-Phe-OMe)
inactive: Potency (W2) | max response (CRL-7250) 3.9% | outcome (CRL-7250) | max response (HEK293) -5.62% and -7.54% | max response (HaCat [1]) 0.0507% and -16.9% | max response (NIH3T3) -5.4% and -2.3% | Potency (MCC-13) | Potency (MCC-26)

CCN(CCO)CCCC(C)Nc1ccnc2cc(Cl)ccc12 (configuration not stated)
inactive: Potency (W2) | max response (CRL-7250) -6.76% and 0.809% | outcome (CRL-7250) | max response (HEK293) 2.34% | outcome (HEK293) | max response (HaCat [1]) -3.55% and -14.9% | outcome (HaCat [1]) | max response (KB-3-1) -5.86% and 9.19% and -2.52% | max response (NIH3T3) -2.56% | outcome (NIH3T3) | outcome (HACAT [2]) inactive [at 4.96 µM] | outcome (HEK293T) inactive [at 4.96 µM] | Potency (MCC-13)

Clc1ccc(C(Cn2ccnc2)OCc2ccc(Sc3ccccc3)cc2)c(Cl)c1 (configuration not stated)
active: Potency (HEK293) 26.4 µM
inactive: max response (CRL-7250) -3.19% | outcome (CRL-7250) | outcome (HEK293) | outcome (HaCat [1]) | max response (KB-3-1) -18.4% | max response (NIH3T3) -3.29% | outcome (NIH3T3) | outcome (HACAT [2]) | outcome (HEK293T) | Potency (MCC-13) | Potency (MCC-26)

CC1=C(C(=O)O)N2C(=O)[C@@H](NC(=O)[C@H](N)C3=CCC=CC3)[C@H]2SC1
inactive: max response (CRL-7250) -13.1% | outcome (CRL-7250) | max response (HEK293) -32.9% | outcome (HEK293) | outcome (HaCat [1]) | max response (KB-3-1) -3.32% | outcome (KB-3-1) | outcome (NIH3T3) | outcome (HACAT [2]) | outcome (HEK293T) | Potency (MCC-13) | Potency (MCC-26)

CS(=O)(=O)OCCCCOS(C)(=O)=O
inactive: Potency (W2) | max response (CRL-7250) -2.55% | outcome (CRL-7250) | max response (HEK293) -5.94% | outcome (HEK293) | max response (HaCat [1]) -18.7% | outcome (HaCat [1]) | max response (KB-3-1) 2.33% and 4.33% | max response (NIH3T3) -7.8% and -0.608% | outcome (HACAT [2]) | outcome (HEK293T) | Potency (MCC-13) | Potency (MCC-26)
